Compound activity deposited in PubChem by Center for Chemical Genomics, University of Michigan.
This excerpt belongs to a sample that is enriched for hits.
Dicer processing: human Dicer pre-microRNA cleavage inhibition; 47,000 compounds, 6% hits; Q9UPY3; z-score at 25 µM; cat-ELCCA pre-miR-21 Dicer processing, chemiluminescence; hits give high values; in the data active = z-score above about 3, passing the limit was not always enough;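 note: plate controls were vehicle for no effect and no enzyme for full effect; higher signal means more uncleaved substrate so more Dicer inhibition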
The depositor's hits bear a star; ! = not confirmed by another sample.

For COc1ccc(-c2cc(-c3cccs3)[nH]c(=S)c2C#N)cc1 the results were Dicer processing 1.1.
`COCCNS(=O)(=O)c1ccc(C)c(-c2nnc3c4ccccc4c(C)nn23)c1` gave Dicer processing 1.4.
Screening Cc1sc(NC2=NS(=O)(=O)c3ccccc32)nc1-c1ccccc1 returned Dicer processing 0.26.
Screening COc1ccc(C2Nc3ccccc3NC3=C2C(=O)CC(c2cccs2)C3)cc1 (centres undefined) returned Dicer processing 24.
`CC(=O)C(Sc1nnc(C(F)(F)F)n1C)C(C)=O` gave Dicer processing -0.13.
For COc1ccc(S(=O)(=O)N2CCSC2c2ccccc2)cc1 (centres undefined) the results were Dicer processing 2.1.
`CNC(=S)N(CCS(=O)(=O)c1ccc(Cl)cc1)Cc1cccs1` gave Dicer processing 3.2*.
For O=C(Oc1cc(=O)oc2c1c(=O)n1c3c(cccc23)CC1)c1cccs1 the results were Dicer processing -0.03.
COc1ccc(-c2csc(Nc3cccnc3)n2)cc1 was read as Dicer processing 2.8.
`CNC(=O)c1cccc2cccc(Sc3ccccc3C(=O)O)c12` gave Dicer processing 25*.
For CCOc1cccc(C(Nc2ccccn2)c2ccc3ccc(C)nc3c2O)c1 (centres undefined) the results were Dicer processing -0.34.
O=C1NC(c2cccc(Br)c2)Nc2ccccc21 (centres undefined) was read as Dicer processing 2.1.
Cc1c(NC(=O)c2ncn[nH]2)c(=O)n(-c2ccccc2)n1C was read as Dicer processing 1.1.
For Cc1sc(-c2ccc(Cl)cc2)nc1CC(=O)O the results were Dicer processing 0.5.
For Cc1ccc2c(C)nc(Nc3ncc4c(n3)CC(c3ccc(F)cc3)CC4=O)nc2c1 (centres undefined) the results were Dicer processing 2.6.
CSC(SC)=C(C#N)c1ccc(Cl)cc1Cl was read as Dicer processing -0.31.
`COc1ccc(C2CC(=O)C3=C(C2)Nc2ccccc2NC3c2ccccc2OC(C)C)cc1` (centres undefined) gave Dicer processing 2.2.
Screening COc1ccc(OC)c(C2SCCN2S(=O)(=O)c2ccc3ccccc3c2)c1 (centres undefined) returned Dicer processing 5.5.
O=S(=O)(c1cc(Br)c(Br)s1)N1CCCCC1 was read as Dicer processing 0.86.
`CC1(C)C2CCC(C2)C1(C)NC(=S)NCC1CCCO1` (centres undefined) gave Dicer processing 1.5.
Screening Cc1ccc(S(=O)(=O)NC2=NCN(Cc3ccccc3)CN2)cc1 returned Dicer processing 4.6*.
COc1ccc(C2=Nc3ccccc3SC(c3ccccc3)C2)c(O)c1 (centres undefined) was read as Dicer processing -3.2.
`CCOC(=O)N1CCN(S(=O)(=O)c2c(C)cc(C)cc2C)CC1` gave Dicer processing 1.2.
Screening O=C(NC(=O)N1CCSC1)c1ccccc1Cl returned Dicer processing 0.88.
`Cc1nc(Nc2nc(-c3ccc(F)cc3)cc(=O)[nH]2)nc2ccccc12` gave Dicer processing -1.2.
For Cc1ccc(C2C3=C(CC(c4ccccc4)CC3=O)Nc3nc(C(F)(F)F)nn32)cc1 (centres undefined) the results were Dicer processing 3*.
Cc1onc(-c2c(Cl)cccc2Cl)c1NC(=O)OCc1c(F)cccc1Cl was read as Dicer processing 4*.
Screening Cc1nccc(-c2cccc(NS(=O)(=O)c3ccccc3C(F)(F)F)c2)n1 returned Dicer processing -1.4.
For Cc1ccc(NS(=O)(=O)c2sc3ccc(Cl)cc3c2C)cc1 the results were Dicer processing 1.4.
Screening Nc1c(-c2ccc3ccccc3n2)c2ccc([N+](=O)[O-])cc2c(=O)n1Cc1ccccc1 returned Dicer processing -1.1.
COc1ccc(Nc2nc(-c3ccccn3)cs2)c(OC)c1 was read as Dicer processing 5.3*.
`CCCC(O)C(NC(=O)c1ccccc1)c1ccccc1` (centres undefined) gave Dicer processing 0.02.
CCCOC(=O)c1c(NC(=O)Cn2nc([N+](=O)[O-])cc2C)sc2c1CCCC2 was read as Dicer processing 4.3*.
Screening CCOC(=O)c1c(SC)nc2c(Cl)cccc2c1N(C)CCO returned Dicer processing -5.7.
For Cc1nn(C)c(C)c1CN(C)C(=O)c1cc2n(n1)C(C(F)(F)F)CC(c1ccc3c(c1)OCO3)N2 (centres undefined) the results were Dicer processing -0.36.
Screening CSc1nn2c(=O)c(Cc3ccccc3)nnc2s1 returned Dicer processing 3.2*.
`CC(C)(C)c1ccc(NC(=O)Oc2ccccc2N2CCOCC2)cc1` gave Dicer processing -0.14.
For COc1cc(C2OCC3(COC(C)=O)C(C)C=C(C)C2C3C)ccc1OC(C)=O (centres undefined) the results were Dicer processing 0.8.
`CCOC(=O)c1c(N)nc(SC)n1-c1ccc(C(C)C)cc1` gave Dicer processing 1.9.
For CN(CCO)c1ccc(C(=O)c2ccc(N(C)CCO)cc2)cc1 the results were Dicer processing -0.79.
Screening CCOC(=O)C1CCN(S(=O)(=O)c2sc(Cl)cc2Br)CC1 returned Dicer processing -0.45.
For COc1cc(NC(=O)/C=C/C(=O)O)cc(OC)c1OC the results were Dicer processing 1.4.
Screening Cn1c(=O)c(/C(N)=N/OC(=O)c2cccs2)cn(-c2ccccc2)c1=O returned Dicer processing -1.9.
For O=C(CSc1nc(O)cc(=O)n1-c1ccccc1F)N1CCc2ccccc21 the results were Dicer processing 5.5*.
COc1ccc(O)c(C2=NN3C(C2)c2cc(Cl)ccc2OC3c2ccncc2)c1 (centres undefined) was read as Dicer processing 2.8.
Screening Cc1ccc(S(=O)(=O)Nc2sc3c(c2C(N)=O)CCCC3)cc1 returned Dicer processing 2.1.
CCOC(=O)c1sc(=S)n(-c2ccc(Cl)cc2)c1C was read as Dicer processing 0.39.
Screening CCCCSc1sc(C(=O)OC)c(-c2ccc(Cl)cc2)c1C#N returned Dicer processing -0.82.
Screening CC1CCC2C(=O)N(c3ccc(N4C(=O)C5CCC(C)CC5C4=O)cc3)C(=O)C2C1 (centres undefined) returned Dicer processing 2.8.
For Cc1cc(C2CCCCC2)ccc1O the results were Dicer processing 5.6*.
C=CCOc1cccc(C2c3c(oc4ccc(C)cc4c3=O)C(=O)N2Cc2ccc3c(c2)OCO3)c1 (centres undefined) was read as Dicer processing -0.04.
CC1(C)CC(=O)C2=C(C1)NC1=C(C(=O)c3ccccc31)C2c1cccc(O)c1 (centres undefined) was read as Dicer processing 2.5.
For CCOC(=O)c1c(C)noc1-c1csc(Nc2c(C)cc(C)cc2C)n1 the results were Dicer processing 0.39.
Screening COc1ccc(N2CSCc3nc4ccccc4n3C2)cc1 returned Dicer processing -0.04.
CCCOC(=O)Cn1nnc2sc3c(c2c1=O)CCCC3 was read as Dicer processing 1.9.
`Cc1nc2ccccn2c1C(=O)NNS(=O)(=O)c1sc2ccc(Cl)cc2c1C` gave Dicer processing -0.07.
